Results filed as inconclusive are left out. Activity calls are given as the source filed them. Unless noted, calls follow the shape of the dose curve; as a rule, active = well fitted curve in either direction with a large enough effect (not every such curve was filed as active); inconclusive = small, poorly fitted or top-dose-only effect, or another doubt; inactive = flat fitted curve, though single readings scatter.
Legend:
[1] = target: Lysosomal acid glucosylceramidase (Homo sapiens) (UniProt P04062); assay: Glucocerebrosidase-p2 (AID 348; in the data active = potency below about 10 µM; also: potency is read from the fitted curve at half-maximal effect); conditions: purified GBA, blue fluorogenic substrate, 40 min
Outline: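 Normal human glucocerebrosidase (0.2 nM) with blue fluorogenic substrate (80 uM final) in citrate/phosphate pH 5.9 with 10mM sodium taurocholate, 0.01% tween-20; 40 min RT, NaOH/glycine stop; fluorescence Ex 365/Em 440; AC50 from a titration from 0.6 nM upwards.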

[2] = AP1 Signaling Pathway (AID 357); conditions: ME-180 AP-1-bla reporter, EGF-induced, beta-lactamase ratio, 5 h; at 7.69 µM (top of the series) unless noted; also: % is scaled to controls: 0 for no effect and ±100 for the full control effect
Outline: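 ME-180 cells with beta-lactamase reporter under AP-1 response element, stimulated with EC50 EGF; compounds tested in titration series, 5 h at 37 °C. CCF4 substrate added 2.5 h at room temperature; 460/530 nm emission ratio gave %activity and AC50.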

[3] = target: Cytochrome P450 1A2 (Homo sapiens) (UniProt P05177); assay: p450-cyp1a2 (AID 410; calls by dose curve; also: potency is read from the fitted curve at half-maximal effect;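 as to activity change, negative = inhibition: -100% = full effect of reference inhibitor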); conditions: recombinant CYP1A2, luciferin-ME demethylation, luminescence; series mostly up to 57 µM
Outline: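 O-Demethylation of luciferin 6' methyl ether by human CYP1A2 is monitored as luciferase luminescence. Substrate sits at Km (100uM); enzyme is 20nM. Values are scaled to 57 uM furafylline as maximal inhibition.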

[4] = NFAT Signaling Pathway (AID 444); conditions: Jurkat NFAT-bla M1, carbachol, beta-lactamase ratio, 5 h; at 7.69 µM (top of the series) unless noted;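 also: carbachol stimulus at about its EC50 of 1 µM final; % is scaled to controls: 0 for no effect and ±100 for the full control effect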
Outline: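 Jurkat cells carrying an NFAT-driven β-lactamase reporter and co-transfected muscarinic M1 receptor were treated with compound plus carbachol (1 uM final, an EC50 level) for 5 h at 37 °C. CCF4 loading followed for 1 h at RT; 460/530 nm ratio gave %activity.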

[5] = Stat Signaling Pathway (AID 446); conditions: ME-180 (cervical carcinoma) SIE beta-lactamase reporter, IL-6 stimulated, 5 h; at 7.69 µM (top of the series) unless noted;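 also: ME-180 cervical cancer cells given 40 pM IL-6 alongside compound; SIE-controlled beta-lactamase reporter measured as 460/530 nm FRET emission ratio; % is scaled to controls: 0 for no effect and ±100 for the full control effect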
Outline: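 Normalization used AC90 stimulation (300 pM IL-6) and AC90 inhibition (125 nM pan-JAK inhibitor at 40 pM IL-6). The underlying signal is SIE-driven beta-lactamase in ME-180 cells after 5 h IL-6 exposure with compound.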

[6] = target: Glucocorticoid receptor (Homo sapiens) (UniProt P04150); assay: GR-EFC Redistribution (AID 451; calls by dose curve; also: potency is read from the fitted curve at half-maximal effect); conditions: CHO-K1 GR-EFC translocation, beta-gal luminescence, 2 h
Outline: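 CHO-K1 cells stably expressing nuclear-localized β-gal enzyme acceptor and GR fused C-terminally to the enzyme donor fragment; ligand-driven nuclear translocation restores β-gal by complementation. Compounds titrated up to 46 uM final, 2 h at 37 °C; luminescence read.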

[7] = target: Mitogen-activated protein kinase 10 (Mus musculus) (UniProt Q61831); assay: JNK3 AlphaScreen Assay (AID 530); conditions: JNK3 lysate, c-Jun phosphorylation; series mostly up to 57.1 µM;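 also: kinase came from lysate of stimulated human HepG2 cells; signal reports phosphorylation of biotinylated GST-cJun 1-79 at Ser73 with 10 µM ATP; % is scaled to controls: 0 for no effect and ±100 for the full control effect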
Outline: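 Phosphorylation of biotinylated GST-cJun(1-79) at Ser73 is measured by AlphaScreen proximity luminescence. Enzyme is JNK3 in HepG2 lysates activated with interleukin-1beta and tumor necrosis factor alpha; ATP is 10 uM final.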

[8] = target: 3',5'-cyclic-AMP phosphodiesterase 4B (Homo sapiens) (UniProt Q07343); assay: qHTS Assay for Inhibitors of PDE-IV (AID 607; active = well fitted activation curve with a large enough effect in the main read-out, with a control signal flat, not every such curve was filed as active; also: % of control where 0% means no effect); conditions: HEK293 ACTOne CNG channel cells, membrane potential fluorescence; series mostly up to 22.9 µM
Outline: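 HEK293 ACTOne cells with CNG channel (1000/well), endogenous PDE4; membrane potential dye, compounds up to 22.9 uM final. Fluorescence Ex 535/Em 590; RO 20-1724 (100 uM final) as reference.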

[9] = qHTS Assay for Lipid Storage Modulators (AID 1519; calls by dose curve); conditions: Drosophila S3 cells, BODIPY lipid droplet/cell ratio, laser cytometry, cells loaded with oleic acid; for activity change, negative = inhibition: at 57.5 µM (top of the series)
Outline: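 Cells seeded at 5,000 per well were treated with compounds over a concentration series and loaded with oleic acid (400 uM, as added). Lipid droplet fluorescence (488 nm excitation, 500-530 nm channel) was read by laser-scanning cytometry and normalized to 20 uM Triacsin C.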

[10] = target: Glucocorticoid receptor (Homo sapiens) (UniProt P04150); assay: GR-GFP Redistribution (AID 450;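 active = compounds whose dose series gives a full or clear partial fitted curve of increased nuclear translocation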; also: potency is read from the fitted curve at half-maximal effect); conditions: U2OS GR-GFP nuclear translocation, laser cytometry, 2 h
[11] = target: Cytochrome P450 3A4 (Homo sapiens) (UniProt P08684); assay: qHTS Assay for Activators of Cytochrome P450 3A4 (AID 885; active = well fitted curve in the direction sought with a large enough effect; an effect the other way counts as inactive or inconclusive; also: nearly all actives have a fitted effect of over 65% in size); conditions: recombinant CYP3A4, Luciferin-PPXE luminescence, 60 min; series mostly up to 57.1 µM
Outline: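 Human CYP3A4 dealkylates Luciferin-PPXE to luciferin, which luciferase detection converts to light. Substrate was at its KM (25uM), buffer 200mM KPO4, reaction 60 min at RT.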

[12] = Confirmation and Secondary Assay for Modulators of Hemoglobin Beta Chain Splicing at IVS2 654 locus (AID 910; active = well fitted curve in the direction sought with a large enough effect; an effect the other way counts as inactive or inconclusive;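 also: per-well total GFP intensity by laser scanning cytometry after 2-day treatment; % of control where 0% means no effect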); conditions: HeLa EGFP-654 splicing reporter, GFP fluorescence, 48 h; series mostly up to 38.3 µM
Outline: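 HeLa cells stably carrying EGFP interrupted by mutant beta-globin IVS2-654 intron (CMV-driven) were treated with compound for 2 days at 37C; corrected splicing was scored as total peak GFP intensity per well (488 nm excitation, 500-520 nm emission).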

[13] = Confirmation and Secondary Assay for Modulators of Hemoglobin Beta Chain Splicing at IVS2 705 locus (AID 930; active = well fitted curve in the direction sought with a large enough effect; an effect the other way counts as inactive or inconclusive;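 also: HeLa cells stably expressing the EGFP-705 splicing reporter; GFP fluorescence per well restored by corrected splicing of the IVS2-705 intron in EGFP; % of control where 0% means no effect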); conditions: HeLa EGFP-705 splicing reporter, GFP fluorescence, 48 h; series mostly up to 38.3 µM
Outline: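 Per-well GFP, captured at 1 x 8 µm resolution with 488 nm excitation, served as the read-out for HeLa EGFP-705 cells incubated 2 days with test compound versus DMSO.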

[14] = target: Ubiquitin carboxyl-terminal hydrolase 1 (Homo sapiens) (UniProt O94782); assay: Inhibitors of USP1/UAF1: Pilot qHTS (AID 504865; active = well fitted curve in the direction sought with a large enough effect; an effect the other way counts as inactive or inconclusive; also: nearly all actives have a fitted effect of over 35% in size; also: potency is read from the fitted curve at half-maximal effect); conditions: purified USP1/UAF1, Ub-rhodamine cleavage fluorescence; series mostly up to 54.9 µM
Outline: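 USP1/UAF1 complex at 1 nM preincubated 15 min at room temperature with compound, then Ub-Rho substrate added at 150 nM final. Fluorescence (480/540 nm) read kinetically in 50 mM HEPES pH 7.8, 0.5 mM EDTA, 1 mM TCEP, 0.1 mg/ml BSA, 0.01% Tween-20.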

[15] = target: Cytochrome P450 3A4 (Homo sapiens) (UniProt P08684); assay: qHTS Assay for Inhibitors and Substrates of Cytochrome P450 3A4 (AID 884; active = well fitted curve in the direction sought with a large enough effect; an effect the other way counts as inactive or inconclusive; also: nearly all actives have a fitted effect of over 50% in size; also: potency is read from the fitted curve at half-maximal effect); conditions: recombinant CYP3A4, Luciferin-PPXE luminescence; series mostly up to 57.1 µM
Outline: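 Luminescent readout of luciferin produced by CYP3A4 (20 nM) dealkylation of Luciferin-PPXE, 25 uM (its KM). NADPH-driven reaction ran 60 min at RT after 10 min compound preincubation; data scaled to 57 uM ketoconazole as 100% inhibition.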

[16] = target: Cytochrome P450 2C19 (Homo sapiens) (UniProt P33261); assay: qHTS Assay for Inhibitors and Substrates of Cytochrome P450 2C19 (AID 899; active = well fitted curve in the direction sought with a large enough effect; an effect the other way counts as inactive or inconclusive; also: potency is read from the fitted curve at half-maximal effect; nearly all actives have a fitted effect of over 60% in size); conditions: recombinant CYP2C19, luciferin-H EGE luminescence; series mostly up to 57.1 µM
Outline: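 In 50mM KPO4, the reaction held 5nM enzyme and KM-level (10uM) Luciferin-H EGE; it ran 60 min at 37C after NADPH regeneration and a 10 min compound preincubation. Luminescence values were scaled to 57uM ketoconazole as complete inhibition.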

[17] = measured here: cell count channel max response
[18] = measured here: lipid channel max response

Chain of Ubiquitin carboxyl-terminal hydrolase 1 (Homo sapiens) (O94782 whole entry, looked up): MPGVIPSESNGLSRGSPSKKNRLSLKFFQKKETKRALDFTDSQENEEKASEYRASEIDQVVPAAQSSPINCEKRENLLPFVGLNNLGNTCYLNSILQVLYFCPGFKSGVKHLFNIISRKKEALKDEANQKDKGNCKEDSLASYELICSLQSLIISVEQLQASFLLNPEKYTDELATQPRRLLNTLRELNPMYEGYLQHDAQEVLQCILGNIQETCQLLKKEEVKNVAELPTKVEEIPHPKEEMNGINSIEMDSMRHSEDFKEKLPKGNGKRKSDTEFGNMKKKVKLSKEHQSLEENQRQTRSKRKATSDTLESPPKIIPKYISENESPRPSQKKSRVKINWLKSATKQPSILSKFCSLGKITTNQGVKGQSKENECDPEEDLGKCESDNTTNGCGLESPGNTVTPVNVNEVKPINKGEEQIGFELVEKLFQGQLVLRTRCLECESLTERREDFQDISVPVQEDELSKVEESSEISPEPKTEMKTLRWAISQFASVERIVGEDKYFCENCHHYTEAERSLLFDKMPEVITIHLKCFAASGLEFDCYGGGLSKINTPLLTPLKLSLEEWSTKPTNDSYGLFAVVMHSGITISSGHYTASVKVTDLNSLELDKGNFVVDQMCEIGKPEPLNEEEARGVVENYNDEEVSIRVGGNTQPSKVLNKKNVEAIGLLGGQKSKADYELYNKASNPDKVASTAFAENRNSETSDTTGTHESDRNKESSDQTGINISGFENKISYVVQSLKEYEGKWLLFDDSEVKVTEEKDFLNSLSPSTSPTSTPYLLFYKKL
Chain of Glucocorticoid receptor (Homo sapiens) (P04150 whole entry, looked up, the tested form may be a part): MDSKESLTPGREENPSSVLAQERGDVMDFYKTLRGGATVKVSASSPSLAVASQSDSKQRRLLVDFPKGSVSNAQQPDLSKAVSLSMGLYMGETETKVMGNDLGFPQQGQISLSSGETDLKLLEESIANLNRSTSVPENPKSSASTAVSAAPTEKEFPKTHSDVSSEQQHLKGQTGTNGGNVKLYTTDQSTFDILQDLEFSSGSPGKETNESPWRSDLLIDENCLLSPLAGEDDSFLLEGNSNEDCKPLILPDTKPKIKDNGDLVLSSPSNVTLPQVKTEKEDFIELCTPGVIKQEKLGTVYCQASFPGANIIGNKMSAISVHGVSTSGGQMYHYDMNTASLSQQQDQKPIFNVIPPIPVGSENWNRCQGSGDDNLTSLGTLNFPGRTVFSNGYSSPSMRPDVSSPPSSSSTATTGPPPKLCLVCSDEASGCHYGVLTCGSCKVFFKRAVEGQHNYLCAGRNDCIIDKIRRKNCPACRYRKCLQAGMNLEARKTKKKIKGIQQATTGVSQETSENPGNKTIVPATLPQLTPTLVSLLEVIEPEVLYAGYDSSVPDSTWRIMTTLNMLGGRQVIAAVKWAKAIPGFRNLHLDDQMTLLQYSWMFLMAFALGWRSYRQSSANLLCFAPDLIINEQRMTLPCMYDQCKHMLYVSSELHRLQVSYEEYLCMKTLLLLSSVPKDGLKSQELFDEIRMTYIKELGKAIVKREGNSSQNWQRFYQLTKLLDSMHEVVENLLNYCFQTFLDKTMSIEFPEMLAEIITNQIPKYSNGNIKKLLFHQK
Chain of 3',5'-cyclic-AMP phosphodiesterase 4B (Homo sapiens) (Q07343 whole entry, looked up): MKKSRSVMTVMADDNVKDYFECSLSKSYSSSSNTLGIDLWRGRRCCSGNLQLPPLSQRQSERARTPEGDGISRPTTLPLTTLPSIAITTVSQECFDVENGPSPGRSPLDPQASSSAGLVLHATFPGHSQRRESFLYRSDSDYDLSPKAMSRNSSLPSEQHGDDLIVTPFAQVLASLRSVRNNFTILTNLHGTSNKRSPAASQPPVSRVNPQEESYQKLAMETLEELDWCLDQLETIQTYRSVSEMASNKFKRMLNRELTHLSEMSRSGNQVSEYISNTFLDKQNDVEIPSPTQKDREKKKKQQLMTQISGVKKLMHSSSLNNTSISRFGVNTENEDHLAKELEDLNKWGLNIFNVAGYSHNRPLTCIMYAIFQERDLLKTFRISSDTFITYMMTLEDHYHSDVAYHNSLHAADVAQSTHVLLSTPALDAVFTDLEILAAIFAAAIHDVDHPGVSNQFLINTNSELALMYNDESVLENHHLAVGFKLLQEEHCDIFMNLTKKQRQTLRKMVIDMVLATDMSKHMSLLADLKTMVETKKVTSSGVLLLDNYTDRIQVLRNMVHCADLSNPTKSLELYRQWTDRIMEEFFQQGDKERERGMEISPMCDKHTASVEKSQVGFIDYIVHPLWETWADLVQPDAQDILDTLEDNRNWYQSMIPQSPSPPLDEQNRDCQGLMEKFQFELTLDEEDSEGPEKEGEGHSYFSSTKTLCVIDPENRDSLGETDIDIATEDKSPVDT
Chain of Lysosomal acid glucosylceramidase (Homo sapiens) (P04062 whole entry, looked up): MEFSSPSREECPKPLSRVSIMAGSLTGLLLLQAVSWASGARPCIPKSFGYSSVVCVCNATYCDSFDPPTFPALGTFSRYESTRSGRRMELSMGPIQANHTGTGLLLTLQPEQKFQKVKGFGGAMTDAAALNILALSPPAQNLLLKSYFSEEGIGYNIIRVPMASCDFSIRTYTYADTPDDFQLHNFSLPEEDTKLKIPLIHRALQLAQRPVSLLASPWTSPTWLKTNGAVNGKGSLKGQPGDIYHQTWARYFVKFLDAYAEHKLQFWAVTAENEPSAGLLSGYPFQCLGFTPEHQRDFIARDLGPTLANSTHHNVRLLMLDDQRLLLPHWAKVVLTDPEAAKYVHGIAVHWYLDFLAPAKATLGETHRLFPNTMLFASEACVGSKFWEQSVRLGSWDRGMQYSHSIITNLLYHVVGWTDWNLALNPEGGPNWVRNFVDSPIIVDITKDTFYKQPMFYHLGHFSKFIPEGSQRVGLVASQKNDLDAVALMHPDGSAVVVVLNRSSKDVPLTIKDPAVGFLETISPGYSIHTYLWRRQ
Chain of Cytochrome P450 1A2 (Homo sapiens) (P05177 whole entry, looked up): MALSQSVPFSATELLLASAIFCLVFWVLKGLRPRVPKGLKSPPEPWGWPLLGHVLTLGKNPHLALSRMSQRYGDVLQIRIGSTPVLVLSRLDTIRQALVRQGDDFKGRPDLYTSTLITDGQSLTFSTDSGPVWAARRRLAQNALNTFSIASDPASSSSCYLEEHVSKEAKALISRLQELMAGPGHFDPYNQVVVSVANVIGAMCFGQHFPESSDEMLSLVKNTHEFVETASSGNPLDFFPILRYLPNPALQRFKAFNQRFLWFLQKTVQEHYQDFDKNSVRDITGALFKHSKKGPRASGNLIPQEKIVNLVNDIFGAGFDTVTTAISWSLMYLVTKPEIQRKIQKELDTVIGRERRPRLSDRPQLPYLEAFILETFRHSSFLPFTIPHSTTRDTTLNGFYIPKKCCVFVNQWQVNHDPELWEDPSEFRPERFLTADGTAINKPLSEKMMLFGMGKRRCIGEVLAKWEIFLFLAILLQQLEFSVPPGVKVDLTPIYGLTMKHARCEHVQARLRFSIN
Chain of Cytochrome P450 3A4 (Homo sapiens) (P08684 whole entry, looked up): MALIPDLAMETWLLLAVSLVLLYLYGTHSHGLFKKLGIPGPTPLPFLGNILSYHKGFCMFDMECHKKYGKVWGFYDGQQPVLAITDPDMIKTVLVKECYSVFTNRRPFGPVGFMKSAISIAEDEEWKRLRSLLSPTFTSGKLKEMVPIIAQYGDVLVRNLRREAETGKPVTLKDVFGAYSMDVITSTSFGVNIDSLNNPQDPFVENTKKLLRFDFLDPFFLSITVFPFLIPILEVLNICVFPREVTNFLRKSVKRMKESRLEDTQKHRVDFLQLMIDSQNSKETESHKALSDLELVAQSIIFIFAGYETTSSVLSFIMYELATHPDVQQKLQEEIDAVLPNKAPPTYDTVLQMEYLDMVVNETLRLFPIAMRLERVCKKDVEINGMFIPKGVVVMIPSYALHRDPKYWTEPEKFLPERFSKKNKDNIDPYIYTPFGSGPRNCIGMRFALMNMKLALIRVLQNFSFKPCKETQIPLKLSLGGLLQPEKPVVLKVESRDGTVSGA
Chain of Cytochrome P450 2C19 (Homo sapiens) (P33261 whole entry, looked up): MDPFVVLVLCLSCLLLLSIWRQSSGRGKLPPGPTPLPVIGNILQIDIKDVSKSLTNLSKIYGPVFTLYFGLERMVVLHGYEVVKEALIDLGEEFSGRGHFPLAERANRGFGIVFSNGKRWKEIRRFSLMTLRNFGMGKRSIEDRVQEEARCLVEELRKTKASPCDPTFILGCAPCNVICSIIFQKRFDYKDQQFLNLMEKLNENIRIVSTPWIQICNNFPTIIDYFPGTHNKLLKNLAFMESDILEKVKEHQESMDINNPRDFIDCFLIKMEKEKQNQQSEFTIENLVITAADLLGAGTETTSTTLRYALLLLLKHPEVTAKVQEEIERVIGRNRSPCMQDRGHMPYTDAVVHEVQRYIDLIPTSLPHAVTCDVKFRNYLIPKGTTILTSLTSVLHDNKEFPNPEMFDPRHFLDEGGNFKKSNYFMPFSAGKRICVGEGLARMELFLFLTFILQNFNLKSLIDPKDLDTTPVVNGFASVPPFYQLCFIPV

Cn1cccc1C(=O)N1CCC2(CC1)CN(Cc1cc(C(F)(F)F)cc(C(F)(F)F)c1)C2
inactive: Potency [1] > 11.4 µM | activity change, negative = inhibition [2] -5.13% | activity change, negative = inhibition [4] 15.4% | activity, negative = inhibition [5] -14.1% | Potency [6] > 46 µM | Potency [7] | Potency [8] | activity change, negative = inhibition [9] -8.03%
-0.271%: max response [9, 17]
active: Potency [3] 10 µM
-4.98%: max response [9, 18]

COc1cccc(Nc2ncc3nc(C)c(=O)n(CCC#N)c3n2)c1
active: Potency [3] 1.26 µM
inactive: Potency [1] > 11.4 µM | activity change, negative = inhibition [2] -18.4% | activity change, negative = inhibition [4] 4.34% | activity, negative = inhibition [5] -8.39% | Potency [10] > 9.22 µM | Potency [6] > 46 µM | Potency [7] | Potency [8] | Potency [11] | activity change, negative = inhibition [9] -10.8%
-28.8%: max response [9, 18]
-22.6%: max response [9, 17]

COc1ccccc1CNc1ccnc(-c2ccccc2C(F)(F)F)n1
inactive: Potency [1] > 11.4 µM | activity change, negative = inhibition [2] -18.3% | activity change, negative = inhibition [4] -19.1% | activity, negative = inhibition [5] 4.24% | Potency [10] > 46 µM | Potency [7] | Potency [8] | Potency [11] | Potency [12] | outcome [13] | activity change, negative = inhibition [9] 5.29%
2.88%: max response [9, 18]
active: Potency [3] 10 µM | Potency [14] 20 µM
-3.33%: max response [9, 17]

Cc1cccc(CNc2nc(-c3ccoc3)nc3ccccc23)c1
-24.1%: max response [9, 17]
-2.26%: max response [9, 18]
inactive: Potency [1] > 11.4 µM | activity change, negative = inhibition [2] -0.544% | activity change, negative = inhibition [4] -3.51% | activity, negative = inhibition [5] -10.1% | Potency [10] > 46 µM | Potency [6] > 46 µM | Potency [7] | Potency [11] | Potency [12] | outcome [13] | activity change, negative = inhibition [9] 11.1%
active: Potency [3] 1.26 µM | Potency [15] 6.31 µM | Potency [16] 7.94 µM

COc1ccc(NC(=O)N2CCCC3(CCN(C(=O)c4cc(C(F)(F)F)cc(C(F)(F)F)c4)CC3)C2)cc1
18.5%: max response [9, 18]
inactive: Potency [1] > 11.4 µM | activity change, negative = inhibition [2] -9.5% | Potency [3] | activity change, negative = inhibition [4] 12.1% | activity, negative = inhibition [5] -15.1% | Potency [6] > 46 µM | Potency [7] | Potency [8] | Potency [11] | activity change, negative = inhibition [9] 6.29%
9.63%: max response [9, 17]

Cc1cccc(CNc2ccnc(-c3ccc(C(=O)N(C)C)cc3)n2)c1
-6.92%: max response [9, 17]
active: Potency [3] 25.1 µM
inactive: Potency [1] > 11.4 µM | activity change, negative = inhibition [2] -17.2% | activity change, negative = inhibition [4] 6.95% | activity, negative = inhibition [5] -2.13% | Potency [10] > 46 µM | Potency [6] > 46 µM | Potency [7] | Potency [15] | Potency [12] | outcome [13] | activity change, negative = inhibition [9] 7.06% | Potency [14]
0.35%: max response [9, 18]

CN(Cc1ccco1)c1ccnc(-c2cccc(NS(C)(=O)=O)c2)n1
18.7%: max response [9, 17]
26.7%: max response [9, 18]
inactive: Potency [1] > 11.4 µM | activity change, negative = inhibition [2] -9.76% | activity change, negative = inhibition [4] -2.37% | activity, negative = inhibition [5] 2.34% | Potency [10] > 46 µM | Potency [6] > 46 µM | Potency [7] | Potency [8] | Potency [11] | Potency [12] | outcome [13] | activity change, negative = inhibition [9] 9.05% | Potency [14]
active: Potency [3] 1.26 µM | Potency [15] 6.31 µM

CC(=O)N1CCC2(CC1)CCN(c1ccncc1)CC2
-6.95%: max response [9, 18]
-6.73%: max response [9, 17]
inactive: Potency [1] > 11.4 µM | activity change, negative = inhibition [2] -3.43% | Potency [3] | activity change, negative = inhibition [4] -17.4% | activity, negative = inhibition [5] -6.23% | Potency [6] > 46 µM | Potency [7] | Potency [8] | activity change, negative = inhibition [9] -1.07%

COc1ccccc1-c1cncnc1NCc1cccc(C)c1
inactive: Potency [1] > 11.4 µM | activity change, negative = inhibition [2] -3.97% | activity change, negative = inhibition [4] -21.2% | activity, negative = inhibition [5] -6.93% | Potency [10] > 46 µM | Potency [6] > 46 µM | Potency [7] | Potency [11] | Potency [12] | outcome [13] | activity change, negative = inhibition [9] 10.8%
19.2%: max response [9, 18]
7.88%: max response [9, 17]
active: Potency [3] 5.01 µM | Potency [16] 0.398 µM

COCCNc1ncnc2ccc(-c3ccccc3CN(C)C)cc12
inactive: Potency [1] > 11.4 µM | activity change, negative = inhibition [2] -22.6% | activity change, negative = inhibition [4] -6.98% | activity, negative = inhibition [5] 4.88% | Potency [10] > 46 µM | Potency [6] > 46 µM | Potency [7] | Potency [8] | Potency [11] | Potency [12] | outcome [13] | activity change, negative = inhibition [9] 12.3% | Potency [14]
25.7%: max response [9, 18]
13.6%: max response [9, 17]
active: Potency [3] 25.1 µM

CN(C)c1ccc(-c2cc(NCc3cccnc3)ncn2)cc1
14.7%: max response [9, 17]
active: Potency [3] 0.398 µM | Potency [15] 3.16 µM
inactive: Potency [1] > 11.4 µM | activity change, negative = inhibition [2] -9.72% | activity change, negative = inhibition [4] 5.75% | activity, negative = inhibition [5] 0.912% | Potency [10] > 46 µM | Potency [6] > 46 µM | Potency [7] | Potency [8] | Potency [11] | Potency [12] | outcome [13] | activity change, negative = inhibition [9] 7.63% | Potency [14]
22.6%: max response [9, 18]

Source: PubChem BioAssay (NCATS)
